RORg inh: blocks mouse ROR gamma transcriptional activity; P51450; Drosophila S2 Gal4-RORgamma UAS-luciferase reporter, 20 h; Potency, µM (top dose mostly 53.6 µM), for the others: at the highest dose activity change, negative = inhibition, usual class: inhibitors; 310,000 compounds, 5.4% hits; AID 2551; also: potency is read from the fitted curve at half-maximal effect; nearly all actives have a fitted effect of over 60% in size
Target sequence (P51450 whole entry, looked up, the tested form may be a part): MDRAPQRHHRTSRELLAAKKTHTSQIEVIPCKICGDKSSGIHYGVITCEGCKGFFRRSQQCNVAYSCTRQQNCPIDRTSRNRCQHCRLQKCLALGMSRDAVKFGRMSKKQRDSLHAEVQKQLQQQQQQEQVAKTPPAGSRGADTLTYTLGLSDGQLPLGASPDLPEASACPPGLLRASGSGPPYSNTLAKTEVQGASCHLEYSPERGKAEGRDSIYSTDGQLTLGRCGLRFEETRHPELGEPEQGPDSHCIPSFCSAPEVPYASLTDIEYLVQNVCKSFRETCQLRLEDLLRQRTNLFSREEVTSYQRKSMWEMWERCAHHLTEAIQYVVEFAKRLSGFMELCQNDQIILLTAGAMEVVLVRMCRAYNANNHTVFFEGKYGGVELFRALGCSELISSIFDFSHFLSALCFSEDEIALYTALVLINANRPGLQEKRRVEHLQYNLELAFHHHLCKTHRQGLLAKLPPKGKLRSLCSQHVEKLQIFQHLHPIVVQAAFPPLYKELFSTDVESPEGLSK
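Luminescence from a UAS-regulated Photinus luciferase reporter in stably transfected Drosophila Schneider cells is measured; decreased signal marks ROR gamma inhibition. Fusion expression is induced by 700 uM copper sulfate for 20 hr.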
IL1B secr inh: inhibitors of inflammasome signaling (IL-1 beta secretion). THP-1 LPS/ATP IL-1B secretion, AlphaLISA, 16 h; hits give low values. 360,000 compounds, 4.7% hits. activity change, % at 57.5 µM. AID 743279; in the data active = activity change below about -50%; inconclusive = mostly about -30% to -49%
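Secreted IL-1B measured by AlphaLISA bead assay after 16 h compound exposure of THP-1 cells; compounds (final up to 57.5 uM) added 1 h before LPS (250 ng/mL) and ATP (1.25 mM) stimulation; lower signal means less secretion.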
ELG1 repair inh: blocks ELG1-dependent DNA repair in HEK293T cells. HEK293T ELG1-luciferase reporter, luminescence, 16 h; DNA damage induced by 5-fluorouridine. Potency, µM (highest dose often 46.1 µM), for the others: at the highest dose activity change, negative = inhibition, usual class: inhibitors. 330,000 compounds, 2.3% hits. AID 504467; also: potency is read from the fitted curve at half-maximal effect; nearly all actives have a fitted effect of over 55% in size
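HEK293T cells expressing luciferase-tagged ELG1 (2,000/well) received 5-Fluorouridine plus compound or DMSO for 16 hr at 37 °C. Luciferase was read by ONE-Glo luminescence after 30 min at room temperature.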
TDP1 cell noCPT: qHTS for Inhibitors of human tyrosyl-DNA phosphodiesterase 1 (TDP1): qHTS in cells in absence of CPT; 420,000 compounds, 15% hits; Potency, µM (top dose mostly 46.2 µM), for inactives: top-dose activity change, negative = growth inhibition, actives largely listed as inhibitors; DT40 Tdp1-/- hTDP1 cells, no CPT, ATP luminescence, 48 h; AID 686978, 2013; also: potency is read from the fitted curve at half-maximal effect; nearly all actives have a fitted effect of over 55% in size
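Camptothecin absent (DMSO only). Human TDP1-complemented DT40 knockout cells, 400 cells/well, 37 °C for minimum 48 hr; ATP measured via CellTiter-Glo, 30 min dark incubation, luminescence.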
DT40 TDP1 CPT: DT40-hTDP1 cell growth loss with CPT; chicken DT40 Tdp1-/-;hTDP1 cells + 20 nM CPT, ATP luminescence, 48 h; Potency, µM (series often up to 46.2 µM), for the others: at the highest dose activity change, negative = growth inhibition, most hits filed as inhibitors; 420,000 compounds, 12% hits; AID 686979; also: potency is read from the fitted curve at half-maximal effect; nearly all actives have a fitted effect of over 55% in size
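Cell growth measured by CellTiter-Glo luminescence after a minimum 48 h, 37 C compound exposure with 20 nM CPT in Tdp1-knockout DT40 cells stably expressing hTDP1, seeded 400/well; qHTS titration format.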
Gal4-VP16 FLuc: inhibits Gal4-VP16 luciferase reporter, ROR gamma counter-screen | Drosophila S2 Gal4-VP16 UAS-luciferase, luminescence, 20 h | Potency, µM (highest dose often 53.6 µM), for inactives: at the highest dose activity, negative = inhibition, hits mostly inhibitors | 310,000 compounds, 3.5% hits;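 also: Gal4-VP16 expression switched on by copper sulfate through the metallothionein promoter; potency is read from the fitted curve at half-maximal effect; nearly all actives have a fitted effect of over 50% in size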
An asterisk follows results filed as active; i = inactive; ? = inconclusive; . = not tested or not shown; [ ] = remark or other dose. Rows were chosen to be rich in hits. Some 21% of all compounds tested hit in one or more screens of this group. Unless noted, calls follow the shape of the dose curve; as a rule, active = well fitted curve in the direction sought with a large enough effect; inconclusive = small, poorly fitted or top-dose-only effect, or another doubt; inactive = no such curve, though single readings can be large; an effect the other way counts as inactive or inconclusive. % is scaled to controls: 0 for no effect and ±100 for the full control effect.

SMILES	RORg inh	IL1B secr inh	ELG1 repair inh	TDP1 cell noCPT	DT40 TDP1 CPT	Gal4-VP16 FLuc
CC(C)=CCC[C@](C)(O)C1CC=C(C)CC1 (stereo partly drawn)	5.1%	.	.	.	.	1.4%
COc1ccc(N2CCN(CC(=O)c3c(C)n(C)c4ccc(OC)cc34)CC2)cc1	0.1%	.	-4.4%	23.1µM*	18.4µM*	14.6%
O=C(NCCc1ccccc1)c1ccc2c(c1)N(Cc1ccc(F)cc1)C(=O)CS2	.	.	.	16.4µM*	?	.
COc1cc(NC(=O)c2c(F)c(F)c(F)c(F)c2F)c(OC)cc1Cl	20.5%	-101.1*	-4.4%	?	-27.5%	-0.6%
CCc1ccc(NC(=O)CSc2nc3ncccc3[nH]2)cc1	.	.	.	13µM*	?	.
C=CCNCCCCOc1ccc(Br)cc1C	-16.2%	-27.2	-3.5%	?	?	-1.1%
O=C(Cn1ncn2c(cc3sccc32)c1=O)NCCc1ccccc1	.	.	.	-16.8%	11.7%	.
COc1ccc(Cl)cc1NC(=O)c1cc(-c2ccccc2)on1	-8.0%	8.2	5.2%	-12.9%	-18.0%	-1.5%
Cn1c2c(c(=O)[nH]c1=O)C(c1ccc(O)cc1)C1=C(N2)c2ccccc2C1=O (stereo not drawn)	-43.9%	?	?	23.1µM*	10.3µM*	-17.1%
COc1cccc(-c2nnc(SCC(=O)Nc3cc(C)on3)o2)c1	12.6µM*	-6.7	?	?	16.4µM*	-18.7%
O=C(O)c1cc(S(=O)(=O)N2CCCCC2)ccc1N1CCOCC1	.	1.1	0.0%	-0.4%	-1.2%	.
O=C(c1ccccn1)N(c1ccccc1)C1(C(=O)NC2CCCCC2)CCCCC1	22.0%	-12.2	7.9%	-19.5%	-0.2%	-13.0%
CC1(C(=O)Nc2ccc3c(c2)OCO3)CCN1C(=O)CCc1cccs1 (stereo not drawn)	.	-8.9	.	-28.3%	-17.1%	.
COc1cc(NC(=S)NC(C)(C)C)c(OC)cc1Cl	5.01µM*	49.1	?	-17.3%	?	?
O=C1C=CC[C@H](/C=C/C[C@@H](O)C[C@H](O)CCc2ccccc2)O1	.	-96.5*	.	?	?	.
COc1ccc(/C=C2\SC(=S)N(NC(=O)c3ccncc3)C2=O)cc1OC	0.3%	.	9.1%	.	.	5.7%
CCOC(=O)[C@@H]1[C@H]2COc3cc(OC)ccc3[C@@H]2N2C(=O)N(c3ccc(OC)cc3)C(=O)[C@@]12C	.	21.8	15.0%	-2.3%	-4.2%	.
COc1ccccc1OCC(=O)NCC1(N(C)C)CCCCC1	.	.	.	-5.7%	-3.5%	.
Cc1c(C(=O)N(Cc2ccc(N(C)C)cc2)Cc2ccco2)oc2cc(Br)ccc12	.	.	.	9.2µM*	23.1µM*	.
CC(CCc1ccccc1)NC(=O)CSc1n[nH]c(-c2ccccc2)n1 (stereo not drawn)	.	.	.	20.6µM*	14.6µM*	.
O=c1c2cccnc2n(Cc2ccc(Cl)cc2)c(=O)n1Cc1ccc(F)cc1	.	.	.	8.2µM*	?	.
COc1cccc2sc(N(CCN(C)C)C(=O)c3ccc4c(c3)CCCC4)nc12	-9.8%	i	7.4%	?	?	-5.3%
Cc1ccccc1-n1nc2c(c1NC(=O)c1c(-c3ccccc3Cl)noc1C)CSC2	8.2%	-6.2	?	20.6µM*	-30.0%	-4.4%
CCCn1c(SCC(=O)N2c3ccccc3CC2C)nnc1-c1ccco1 (stereo not drawn)	?	-14.0	?	?	20.6µM*	-4.7%
CCC1CN(CCNC(=O)c2cccnc2OC)Cc2cc(OC)ccc2O1 (stereo not drawn)	.	.	.	?	4.4%[9.04 µM]	.
SMILES	RORg inh	IL1B secr inh	ELG1 repair inh	TDP1 cell noCPT	DT40 TDP1 CPT	Gal4-VP16 FLuc
Cc1cccc(NC(=S)NNc2ncc(C(F)(F)F)cc2Cl)c1	15.8µM*	-13.6	?	?	?	12.6µM*
Cc1ccc(C)c(N2CCN(CCCNC(=O)Cn3cc4c(n3)CCCCC4)CC2)c1	12.6µM*	?	?	6.51µM*	4.61µM*	20µM*
NC(c1ccc(F)c(F)c1)c1nc(-c2cc(F)cc(F)c2)cs1 (stereo not drawn)	.	4.9	.	?	-41.3%	.
Oc1c(C(c2ccccc2Cl)N2CCC(O)CC2)sc2nc(-c3ccco3)nn12 (stereo not drawn)	.	.	.	?	1.9%	.
O=C(c1ccccc1Cl)N1CCN(Cc2ccc3c(c2)OCO3)CC1	-14.9%	?	?	-15.0%	-13.3%	-18.7%
O=C(c1cc(-c2ccc(F)cc2)no1)N1CCN(Cc2ccc3c(c2)OCO3)CC1	-2.2%	-23.1	-14.7%	16.4µM*	?	2.9%
COc1ccc(NC(C)=O)cc1NC(=O)CSc1nc2ncccc2[nH]1	7.3%[10 µM]	-1.5	-1.0%	18.4µM*	13µM*	-1.8%
Cc1ccc(NC2Sc3ccccc3NC2=O)cc1 (stereo not drawn)	11.2µM*	25.2	?	?	?	?
CCOC(=O)Cc1csc(NC(=O)c2ccc(C)cc2)n1	-13.9%	14.9	7.7%	?	-15.6%	-4.0%
Cc1ccc2nc(N(CCCN(C)C)C(=O)c3cc4ccccc4oc3=O)sc2c1	-8.2%	-51.3*	?	?	-20.6%	-23.2%
Cc1ccc2[nH]c(=O)c(CN(Cc3nnnn3C3CCCC3)C3CCCCC3)cc2c1	1.2%	19.7	11.0%	-8.8%	-12.1%	-12.1%
CCOc1ccccc1NC(=O)CNC(=O)c1nn(-c2ccc(OC)c(OC)c2)c(=O)c2ccccc12	18.8%	-7.7	?	9.2µM*	?	-19.1%
CCc1cc2cc(C)cc(C)c2nc1Cl	-19.4%	14.8	4.0%	?	4.8%	0.7%
Cc1ccc(-c2nnc(-c3ccccc3Br)o2)cc1	12.6µM*	-7.9	?	-17.2%	15.7%	?
COc1ccccc1OCc1nc2ccccc2n1Cc1ccccc1	.	.	.	16.4µM*	?	.
CCOc1ccc(NC(=S)Nc2ccc(OC(F)(F)F)cc2)cc1	?	3.2	-1.5%	-11.6%	4.8%	?
O=S1(=O)C2CC3CCC2(CN1Cc1ccccc1)O3 (stereo not drawn)	39.5%	.	.	.	.	28.4%
